# Compound activity from PubChem BioAssay.
# The list is a sample of the results.
# aSyn 5UTR act = Activators working through SNCA 5'UTR binding (MLPCN); alpha-synuclein 5'UTR reporter, activators screen; activity score, % (tested at 7.5 µM), hits read low; 7.1% of 300,000 active; AID 1814; in the data active = activity score below about -60%
# * marks the source's active call; other numbers are inactive results.
SMILES,aSyn 5UTR act
COc1ccc2nc(NC(=O)c3ccc(F)cc3)sc2c1,-156*
Cc1cc(C)cc(NS(=O)(=O)c2ccc3c(c2)c(=O)n(C)c(=O)n3C)c1,58
CSCC(=O)N1CCc2ccc(NC(=O)c3ccccc3Cl)cc2C1,-117*
O=C(Cc1cnn(-c2ccccc2)c1)c1ccc(O)c(O)c1O,-81*
Cc1ccc(NC(=O)C2C3CCCCC32)cc1[N+](=O)[O-] (stereo not drawn),-99*
O=C(CNC(=O)c1ccccc1F)N/N=C/c1ccc2c(c1)OCO2,-98*
COc1ccc(NC(=O)N2CCCC(c3nc(-c4ccc(C(C)C)cc4)no3)C2)cc1 (stereo not drawn),-164*
COc1ccc(OCC(=O)Nc2cccc(NC(=O)COc3ccc(OC)cc3)n2)cc1,-136*
Clc1ccc(-c2ncc3ccccn23)cc1,-104*
COc1cccc(-c2ccc(C#N)c(OC(=O)c3c(Cl)cccc3Cl)n2)c1,-74*
CCCCCc1ccc(-c2cn(Cc3ccc(C(=O)c4ccccc4)cc3)nn2)cc1,-138*
CC/C(C)=N\Nc1nc(-c2cc3cc(OC)ccc3oc2=O)cs1,-119*
COc1ccc(-c2noc(CCC(=O)Nc3cc(Cl)c(OC)cc3OC)n2)cc1,-65*
O=C(CCCc1ccccc1)Nc1cccc([N+](=O)[O-])c1,-161*
C=CCNC(=O)c1nc2ccccc2s1,-161*
COc1ccc2oc(=O)c(C(=O)NC3CCCCCC3)cc2c1,-174*
CCOc1cc(N(CC)CC)ccc1/C=C(/C#N)c1nc2ccccc2[nH]1,-107*
Cn1nccc1C(=O)Nc1ccc(Cl)cc1,-63*
CCn1nnc(NC(=O)c2cc3ccccc3o2)n1,-168*
Cc1ccc(NC(=O)c2ccc3c(=O)n4c(nc3c2)CCCCC4)nc1,-72*
Cc1cccc(NC(=O)c2ccc(Cl)c(S(=O)(=O)N3CCCCC3)c2)n1,-79*
Cc1cc(C)n(-c2nc(N(c3ccccc3)c3ccccc3)nc(-n3nc(C)cc3C)n2)n1,57
COc1ccc(C(=O)Nc2ccc(/C(C)=N/NC(=O)c3ccncc3)cc2)cc1,-108*
O=C(Nc1cccnc1)Nc1ccccc1Cl,-72*
COc1ccc(C(=O)Nc2cccc(-c3ccc(N4CCOCC4)nn3)c2)cc1,-69*
SMILES,aSyn 5UTR act
C/C(=C\C(=O)c1ccc(C)cc1)Nc1cccc(O)c1,-284*
CC(C)c1nc2sc3c(NCc4ccco4)ncnc3c2c2c1COC(C)(C)C2,71
O=C(Nc1cccc(F)c1)c1c(O)c2ccccc2[nH]c1=O,-140*
O=C(NC(=S)Nc1cccnc1Cl)c1ccc(F)cc1,-124*
O=C(c1ccco1)N1CCn2c1nc1ccccc12,-124*
CC(C)(C)c1csc(NC(=O)C2=COCCO2)n1,-107*
C/C(=N/NC(=O)c1ccc2c(c1)OCO2)c1ccc(Br)s1,-89*
COc1ccc([C@H]2CC(=O)c3c(O)cc(O)cc3O2)cc1O,-93*
O=c1/c(=C\c2ccc3c(c2)OCO3)sc2n1CCCN=2,-83*
COc1ccc2nc(C)cc(SCC(=O)N/N=C/c3ccc(O)cc3O)c2c1,80
O=C(c1ccco1)N1CCN(Cc2ccc(F)cc2Cl)CC1,-158*
O=C(NC1=NCCS1)c1csc2ccccc12,-183*
CCOC(=O)c1c(C)[nH]c(C(=O)NNC(=O)c2ccccc2)c1C,-67*
CC(=O)c1ccc(NC(=O)c2cc(C)nc3ccccc23)cc1,-101*
Cc1ccc(NC(=O)C(=O)C2C(=O)Nc3ccccc32)cc1 (stereo not drawn),-77*
Cc1cc(C(=O)Nc2ccc([N+](=O)[O-])cn2)cs1,-137*
CCN(C(=O)c1cc2c(=O)[nH]c3ccc(C)cc3c2s1)c1cccc(C)c1,-217*
Cc1ccc(CCC(=O)Nc2ccccc2F)s1,-91*
NCCNC(=O)c1c(NC(=O)c2ccccc2)sc2c1CCCC2,-125*
CCCOc1ccc(/C=N/Nc2ccccn2)cc1OC,-177*
O=C(Nc1nnc(CCc2ccccc2)s1)c1ccco1,-87*
O=C(CCSc1ccc(Cl)cc1)N1CCCCCC1,-133*
COc1n[nH]c(C(=O)Nc2nc3ccccc3s2)c1[N+](=O)[O-],-79*
COc1ccc(N2CCN(Cc3cc(=O)oc4cc(-c5ccccc5)c(O)cc34)CC2)cc1,73
S=C(Nc1ccc(Cl)c(Cl)c1)NC1CCCCC1,-75*
SMILES,aSyn 5UTR act
O=C(CCl)N(c1ccccc1)C1CCCCC1,110
Cc1cccc(NC(=O)NC(=O)c2ccccc2)n1,-139*
Cc1ccc(C)c(-c2csc(Nc3ncccn3)n2)c1,-66*
Cc1nc2ccc(-c3ccccc3)cc2o1,-79*
C/C(=N\N=C(/C)c1cccc(N)c1)c1cccc(N)c1,-111*
COc1cccc(CNC(=O)CN2C(=O)CSc3ccc(S(=O)(=O)N4CCCCC4)cc32)c1,-160*
COc1ccc(-n2nc([N+](=O)[O-])c(=NCc3ccc4c(c3)OCO4)n2O)cc1,-109*
Clc1ccc(-c2cnc(Oc3ccccc3)nc2)cc1,-216*
COc1cc(OC)cc(-c2nc3cc(C)ccc3o2)c1,-216*
CCCCNc1ncnc2c1cnn2-c1ccc(Cl)cc1,-137*
CN=C1S/C(=C\c2ccc(SC)cc2)C(=O)N1C,-98*
O=C(/C=C/c1ccco1)Nc1nc(-c2ccccn2)cs1,-79*
O=C(N/N=C/c1ccccn1)c1cc(-c2ccc3ccccc3c2)n[nH]1,-161*
O=C(N/N=C/c1sc2ccccc2c1O)c1cccc2ccccc12,92
